Data reported in the supplement of paper PMC11001985.
A number with no mark means an inactive call.

compound: C#CCNC(=O)CCSSCCC(=O)NCCc1ccc(C=O)c(C=O)c1; experiment: lysine labeling ratio R10:1 (500 µM / 50 µM probe), SILAC-ABPP in living cells; higher = lower intrinsic lysine reactivity toward the probe, active = 2 or less; details: HeLa; probe concentrations 500 vs 50 µM
Description: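 Living HeLa cells (SILAC light/heavy) in PBS at room temperature were labeled with 50 µM versus 500 µM of the lysine-reactive, reductant-cleavable probe OPA-S-S-alkyne (SILAC labeling time not stated). Probe-modified peptides were CuAAC-biotinylated, captured on neutravidin and eluted with DTT/IAA, then quantified by LC-MS/MS. R = median peptide ratio per lysine (500/50 µM), combined over 3 forward and 3 reverse SILAC replicates. Ratios are capped at 20; R < 2 = hyper-reactive.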

Chain of UniProt O95573 (O95573 whole entry): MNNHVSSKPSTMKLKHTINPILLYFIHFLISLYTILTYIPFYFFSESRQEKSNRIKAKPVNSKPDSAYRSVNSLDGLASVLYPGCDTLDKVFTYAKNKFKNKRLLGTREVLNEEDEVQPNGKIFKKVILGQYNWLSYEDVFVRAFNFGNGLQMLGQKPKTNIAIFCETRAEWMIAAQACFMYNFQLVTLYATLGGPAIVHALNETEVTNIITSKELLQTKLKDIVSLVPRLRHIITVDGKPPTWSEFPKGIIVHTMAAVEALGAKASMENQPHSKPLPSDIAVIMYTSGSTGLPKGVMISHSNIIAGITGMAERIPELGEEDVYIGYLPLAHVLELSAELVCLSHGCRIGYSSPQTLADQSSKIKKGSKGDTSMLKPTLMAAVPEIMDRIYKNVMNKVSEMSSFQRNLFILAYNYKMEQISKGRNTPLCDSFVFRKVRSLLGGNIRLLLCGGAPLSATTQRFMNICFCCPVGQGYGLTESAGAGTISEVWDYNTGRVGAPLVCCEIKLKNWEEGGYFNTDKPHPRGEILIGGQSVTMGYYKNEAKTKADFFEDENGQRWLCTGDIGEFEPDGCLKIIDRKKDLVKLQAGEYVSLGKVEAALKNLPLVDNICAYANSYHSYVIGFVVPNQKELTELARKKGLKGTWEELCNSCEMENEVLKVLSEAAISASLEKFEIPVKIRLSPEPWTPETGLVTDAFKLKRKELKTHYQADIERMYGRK
Chain of UniProt O43854 (O43854 whole entry): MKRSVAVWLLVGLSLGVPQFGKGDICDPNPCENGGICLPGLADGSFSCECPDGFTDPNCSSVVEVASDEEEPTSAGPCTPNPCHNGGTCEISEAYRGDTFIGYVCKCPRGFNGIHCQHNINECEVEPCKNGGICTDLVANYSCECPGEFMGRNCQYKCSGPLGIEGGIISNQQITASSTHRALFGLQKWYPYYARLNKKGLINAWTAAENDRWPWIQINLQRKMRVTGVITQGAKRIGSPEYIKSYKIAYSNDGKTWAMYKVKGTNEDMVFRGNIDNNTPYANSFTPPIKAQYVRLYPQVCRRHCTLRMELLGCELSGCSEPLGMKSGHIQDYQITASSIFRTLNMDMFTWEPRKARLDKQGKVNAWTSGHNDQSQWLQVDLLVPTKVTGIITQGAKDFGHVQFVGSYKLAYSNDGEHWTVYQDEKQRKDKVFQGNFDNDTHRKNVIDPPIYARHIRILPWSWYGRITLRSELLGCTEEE
Chain of UniProt P11717 (P11717 whole entry): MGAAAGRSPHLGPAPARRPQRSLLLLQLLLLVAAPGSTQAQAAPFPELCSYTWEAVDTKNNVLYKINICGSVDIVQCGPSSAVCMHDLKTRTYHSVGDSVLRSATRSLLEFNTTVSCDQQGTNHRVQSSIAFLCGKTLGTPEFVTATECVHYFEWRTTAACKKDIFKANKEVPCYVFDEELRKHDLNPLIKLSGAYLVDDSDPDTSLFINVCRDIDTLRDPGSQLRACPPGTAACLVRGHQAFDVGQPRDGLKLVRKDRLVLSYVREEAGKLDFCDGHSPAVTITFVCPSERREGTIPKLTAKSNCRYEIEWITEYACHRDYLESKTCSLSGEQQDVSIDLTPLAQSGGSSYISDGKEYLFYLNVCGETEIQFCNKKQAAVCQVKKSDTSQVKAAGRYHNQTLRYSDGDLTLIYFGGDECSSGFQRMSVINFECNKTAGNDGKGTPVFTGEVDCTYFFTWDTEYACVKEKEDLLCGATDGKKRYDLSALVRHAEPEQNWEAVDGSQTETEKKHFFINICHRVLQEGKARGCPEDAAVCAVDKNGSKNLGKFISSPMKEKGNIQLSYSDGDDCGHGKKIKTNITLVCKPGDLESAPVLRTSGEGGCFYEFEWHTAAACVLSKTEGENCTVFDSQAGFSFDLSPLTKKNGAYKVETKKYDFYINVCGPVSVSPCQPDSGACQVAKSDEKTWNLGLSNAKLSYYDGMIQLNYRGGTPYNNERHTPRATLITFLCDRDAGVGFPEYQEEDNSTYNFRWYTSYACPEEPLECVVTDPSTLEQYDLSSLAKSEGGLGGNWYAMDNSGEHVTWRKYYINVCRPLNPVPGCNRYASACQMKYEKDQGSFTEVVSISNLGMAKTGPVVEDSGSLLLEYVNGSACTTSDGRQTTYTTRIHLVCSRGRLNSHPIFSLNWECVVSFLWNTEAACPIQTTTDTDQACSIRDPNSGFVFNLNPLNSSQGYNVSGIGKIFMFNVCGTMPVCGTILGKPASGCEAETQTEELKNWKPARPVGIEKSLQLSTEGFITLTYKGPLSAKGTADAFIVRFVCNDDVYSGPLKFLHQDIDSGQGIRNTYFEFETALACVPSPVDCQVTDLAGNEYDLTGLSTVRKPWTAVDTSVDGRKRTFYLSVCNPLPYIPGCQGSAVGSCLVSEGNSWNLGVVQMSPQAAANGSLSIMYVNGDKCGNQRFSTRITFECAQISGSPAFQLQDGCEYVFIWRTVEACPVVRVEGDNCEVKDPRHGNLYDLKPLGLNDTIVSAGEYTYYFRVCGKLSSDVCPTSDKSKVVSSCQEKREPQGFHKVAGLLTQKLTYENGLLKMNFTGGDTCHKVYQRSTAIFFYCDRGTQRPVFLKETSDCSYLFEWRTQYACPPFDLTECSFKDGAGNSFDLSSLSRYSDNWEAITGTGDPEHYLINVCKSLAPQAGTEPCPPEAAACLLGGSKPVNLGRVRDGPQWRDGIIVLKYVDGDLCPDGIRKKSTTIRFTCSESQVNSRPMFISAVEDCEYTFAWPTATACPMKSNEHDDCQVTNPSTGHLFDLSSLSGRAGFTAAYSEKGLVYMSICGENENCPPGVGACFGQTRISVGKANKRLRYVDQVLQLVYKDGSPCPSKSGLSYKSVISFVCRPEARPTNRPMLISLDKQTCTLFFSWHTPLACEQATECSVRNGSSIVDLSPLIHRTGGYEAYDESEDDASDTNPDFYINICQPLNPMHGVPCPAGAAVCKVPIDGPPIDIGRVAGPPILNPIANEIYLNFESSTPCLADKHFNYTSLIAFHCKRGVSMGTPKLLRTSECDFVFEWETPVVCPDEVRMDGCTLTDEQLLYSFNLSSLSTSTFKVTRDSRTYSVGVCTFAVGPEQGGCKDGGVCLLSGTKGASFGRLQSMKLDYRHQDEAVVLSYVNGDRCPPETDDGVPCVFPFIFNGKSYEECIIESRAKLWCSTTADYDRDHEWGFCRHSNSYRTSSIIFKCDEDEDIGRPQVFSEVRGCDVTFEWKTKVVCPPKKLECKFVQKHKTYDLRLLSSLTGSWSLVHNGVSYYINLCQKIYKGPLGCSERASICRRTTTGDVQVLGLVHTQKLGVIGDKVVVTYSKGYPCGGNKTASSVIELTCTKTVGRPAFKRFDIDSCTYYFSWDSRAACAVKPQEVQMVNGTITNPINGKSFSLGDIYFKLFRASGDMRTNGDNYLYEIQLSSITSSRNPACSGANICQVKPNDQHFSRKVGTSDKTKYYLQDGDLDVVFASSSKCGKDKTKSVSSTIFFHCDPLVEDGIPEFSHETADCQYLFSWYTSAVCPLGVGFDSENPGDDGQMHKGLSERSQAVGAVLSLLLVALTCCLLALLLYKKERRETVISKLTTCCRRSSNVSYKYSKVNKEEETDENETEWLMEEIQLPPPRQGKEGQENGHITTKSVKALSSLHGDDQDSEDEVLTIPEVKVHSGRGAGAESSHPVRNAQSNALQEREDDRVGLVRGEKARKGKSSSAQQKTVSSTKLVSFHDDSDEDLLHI
Chain of UniProt P06396 (P06396 whole entry): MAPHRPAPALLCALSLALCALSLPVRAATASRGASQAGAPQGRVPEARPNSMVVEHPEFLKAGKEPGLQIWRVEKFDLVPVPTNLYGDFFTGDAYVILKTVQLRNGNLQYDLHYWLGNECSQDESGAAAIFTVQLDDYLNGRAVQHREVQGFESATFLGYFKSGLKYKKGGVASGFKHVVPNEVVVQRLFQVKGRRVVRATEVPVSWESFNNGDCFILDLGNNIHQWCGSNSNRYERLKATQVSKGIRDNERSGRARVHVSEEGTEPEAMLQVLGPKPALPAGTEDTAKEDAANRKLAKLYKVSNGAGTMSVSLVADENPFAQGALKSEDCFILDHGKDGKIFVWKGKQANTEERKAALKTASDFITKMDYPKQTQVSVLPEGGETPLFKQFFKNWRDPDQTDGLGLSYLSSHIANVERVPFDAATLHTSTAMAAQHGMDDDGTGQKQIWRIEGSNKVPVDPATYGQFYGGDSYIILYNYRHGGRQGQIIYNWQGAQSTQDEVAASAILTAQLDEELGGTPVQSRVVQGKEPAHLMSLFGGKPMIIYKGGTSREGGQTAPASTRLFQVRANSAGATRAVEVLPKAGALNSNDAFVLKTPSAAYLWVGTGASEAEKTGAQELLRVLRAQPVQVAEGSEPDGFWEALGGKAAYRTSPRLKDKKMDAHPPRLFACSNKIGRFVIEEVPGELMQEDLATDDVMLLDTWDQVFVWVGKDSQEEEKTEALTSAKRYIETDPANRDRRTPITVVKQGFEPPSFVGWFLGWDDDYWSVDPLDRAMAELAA
Chain of UniProt Q13011 (Q13011 whole entry): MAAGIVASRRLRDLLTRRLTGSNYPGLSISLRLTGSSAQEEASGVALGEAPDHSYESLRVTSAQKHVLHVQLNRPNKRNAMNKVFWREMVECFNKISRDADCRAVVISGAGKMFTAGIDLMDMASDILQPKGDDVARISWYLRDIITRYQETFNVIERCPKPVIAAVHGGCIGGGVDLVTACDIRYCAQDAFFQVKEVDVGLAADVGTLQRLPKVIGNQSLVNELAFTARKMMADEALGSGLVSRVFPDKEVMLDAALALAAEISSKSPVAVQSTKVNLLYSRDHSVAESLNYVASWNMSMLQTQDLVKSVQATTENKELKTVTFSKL
Chain of UniProt O43657 (O43657 whole entry): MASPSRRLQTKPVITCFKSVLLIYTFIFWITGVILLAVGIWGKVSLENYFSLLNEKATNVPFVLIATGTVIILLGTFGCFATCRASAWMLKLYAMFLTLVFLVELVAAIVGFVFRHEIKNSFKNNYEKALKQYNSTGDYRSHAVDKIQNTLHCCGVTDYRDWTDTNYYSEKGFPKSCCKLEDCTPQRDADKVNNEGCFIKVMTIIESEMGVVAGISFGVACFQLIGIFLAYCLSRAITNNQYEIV

Target	lysine labeling ratio R10:1
UniProt Q15149 (lysine site: K1552)	2.31
EDIL3 (lysine site: K235) (UniProt O43854)	7.28
TSPAN6 (lysine site: K179) (UniProt O43657)	1.94 (active)
UniProt Q8WXI7 (lysine site: K13384)	7.85
UniProt P62263 (lysine site: K106)	5.29
GSN (lysine site: K193) (UniProt P06396)	2.07
IGF2R (lysine site: K393) (UniProt P11717)	3.23
LPL (lysine site: K265) (UniProt P06858)	1.86 (active)
EPHA5 (lysine site: K194) (UniProt P54756)	2.4
UniProt Q9Y653 (lysine site: K49)	1.54 (active)
ACSL3 (lysine site: K222) (UniProt O95573)	2.52
ATAD3B (lysine site: K183) (UniProt Q5T9A4)	1.8 (active)
HSPD1 (lysine site: K301) (UniProt P10809)	2.58
TF (lysine site: K134) (UniProt P02787)	2.36
ACSL3 (lysine site: K397) (UniProt O95573)	3.08
G6PD (lysine site: K171) (UniProt P11413)	6.51
IGSF8 (lysine site: K194) (UniProt Q969P0)	1 (active)
UniProt P46781 (lysine site: K180)	2.7
HNRNPM (lysine site: K242) (UniProt P52272)	1.67 (active)
CD97 (lysine site: K499) (UniProt P48960)	3.84

Target	lysine labeling ratio R10:1
ILF3 (lysine site: K553) (UniProt Q12906)	4.76
SPTBN1 (lysine site: K1021) (UniProt Q01082)	6.62
SPTAN1 (lysine site: K229) (UniProt Q13813)	3.87
FLNB (lysine site: K987) (UniProt O75369)	5.99
MSN (lysine site: K3) (UniProt P26038)	8.6
ECH1 (lysine site: K83) (UniProt Q13011)	1.59 (active)
PA2G4 (lysine site: K287) (UniProt Q9UQ80)	0.997 (active)
LRP1 (lysine site: K3988) (UniProt Q07954)	4.67
IARS (lysine site: K641) (UniProt P41252)	1.71 (active)
IGSF3 (lysine site: K373) (UniProt O75054)	3.12
FAT4 (lysine site: K1809) (UniProt Q6V0I7)	1.9 (active)
UGDH (lysine site: K173) (UniProt O60701)	1.43 (active)
GDI2 (lysine site: K435) (UniProt P50395)	4.66
UniProt P26639 (lysine site: K36)	3.28
UniProt Q15149 (lysine site: K810)	2.16
EDIL3 (lysine site: K431) (UniProt O43854)	1.29 (active)
UniProt P22413 (lysine site: K503)	1.89 (active)
ENG (lysine site: K402) (UniProt P17813)	2.25
UniProt P62269 (lysine site: K54)	1.41 (active)
RPL4 (lysine site: K294) (UniProt P36578)	3.4
